Assay results from PubChem BioAssay (EPA / NIEHS).
Activity calls are given as the source filed them. How the source made its calls: active means hit-call score of the fitted dose curve at least 0.9, where 1 is the maximum; inactive means score below 0.9.

What was measured:
[1] = ATG_CRE_CIS: Attagene CIS-FACTORIAL HepG2 Assay for human cAMP Responsive Element (CRE) binding protein 3 (AID 2282926); conditions: HepG2 CRE cis-reporter, Attagene multiplexed mRNA; actives raise or lower the signal
In short: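 Multiplexed transcription-unit reporters transfected into HepG2; 24 h dosing; RT-PCR/capillary electrophoresis fluorescence read-out; bidirectional fit vs DMSO.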

[2] = target: CCAAT/enhancer-binding protein beta (Homo sapiens) (UniProt P17676); test: ATG_C_EBP_CIS: Attagene CIS-FACTORIAL HepG2 Assay for human CCAAT/Enhancer Binding Protein (C/EBP) beta (AID 2282927); conditions: HepG2 Attagene cis-factorial transcription factor reporter; actives raise or lower the signal
Chain of CCAAT/enhancer-binding protein beta (Homo sapiens) (P17676 whole entry, looked up, the tested form may be a part): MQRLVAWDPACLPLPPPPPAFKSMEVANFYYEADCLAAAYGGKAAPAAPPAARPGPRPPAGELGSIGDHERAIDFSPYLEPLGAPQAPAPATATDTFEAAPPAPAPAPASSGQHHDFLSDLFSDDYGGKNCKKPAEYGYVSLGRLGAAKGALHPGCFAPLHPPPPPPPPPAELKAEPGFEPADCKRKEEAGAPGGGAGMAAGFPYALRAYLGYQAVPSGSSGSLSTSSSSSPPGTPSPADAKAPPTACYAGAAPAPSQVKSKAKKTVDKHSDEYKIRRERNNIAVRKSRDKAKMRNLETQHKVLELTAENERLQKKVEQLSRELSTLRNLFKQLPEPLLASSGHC
In short: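 Chemical-treated HepG2 cells (24 h) bearing cis-regulated reporter constructs were processed for total RNA, then reverse transcription, PCR amplification, fluorescent primer extension and fragment analysis; gain- and loss-of-signal were fitted against DMSO.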

[3] = ATG_CMV_CIS: Attagene CIS-FACTORIAL HepG2 Assay for human CMV (Internal Marker) (AID 2282928); conditions: HepG2 CMV promoter reporter, transcription factor profiling; actives raise or lower the signal;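 further: endpoint acts as a background internal control marker rather than a target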
In short: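 HepG2 cells transiently transfected with multiple cis-regulated reporter units; 24 h compound exposure. Reporter mRNA quantified by RT-PCR, 6-FAM primer-extension labeling, HpaI digestion and capillary electrophoresis; bidirectional fitting against DMSO baseline.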

[4] = ATG_DR4_LXR_CIS: Attagene CIS-FACTORIAL HepG2 Assay for human Liver X Receptor (LXR), DR4 submotif (AID 2282929); conditions: HepG2 Attagene DR4 cis-reporter, mRNA transcription; actives raise or lower the signal
In short: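 HepG2, transient MRTU transfection, cis-element (DR4) promoter; 24 h compound exposure; total RNA → oligo(dT) RT → PCR → 6-FAM primer extension → HpaI cut → CE. Gain/loss vs DMSO, bidirectional fit.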

[5] = ATG_AP_1_CIS: Attagene CIS-FACTORIAL HepG2 Assay for human Activator Protein 1 (AP-1) (AID 2282931); conditions: HepG2 Attagene cis-factorial AP-1 reporter mRNA; actives raise or lower the signal
In short: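 Transient MRTU transfection of HepG2 → 24 h chemical treatment → RNA isolation, RT-PCR, 6-FAM labelling, HpaI digest → capillary electrophoresis. Fit: bidirectional, DMSO negative control.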

[6] = ATG_AP_2_CIS: Attagene CIS-FACTORIAL HepG2 Assay for human Activator Protein 2 (AP-2) (AID 2282932); conditions: HepG2 AP-2 cis-reporter, Attagene transcription factor profiling; actives raise or lower the signal
In short: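 Bidirectional curve fitting against DMSO was applied to reporter mRNA signals from HepG2 cells 24 h after dosing. Cis-promoter reporter units, transiently transfected, were read by RT-PCR plus capillary electrophoresis.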

[7] = ATG_BRE_CIS: Attagene CIS-FACTORIAL HepG2 Assay for human Bone Morphogenetic Protein (BMP) Response Element (BRE) (AID 2282933); conditions: HepG2 BMP response element reporter, Attagene transcription factor profiling; actives raise or lower the signal
In short: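 Endogenous transcription factor activity at a BMP response element was monitored in transfected HepG2 cells 24 h after dosing. Fluorescent RT-PCR products were resolved by capillary electrophoresis, and activity was fitted in both directions versus DMSO.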

[8] = target: Retinoic acid receptor alpha (Homo sapiens) (UniProt P10276); test: ATG_DR5_RAR_CIS: Attagene CIS-FACTORIAL HepG2 Assay for human Retinoic Acid Receptor Alpha (RARE), DR5 submotif (AID 2282934); conditions: HepG2 Attagene cis-factorial RARE DR5 reporter, mRNA; actives raise or lower the signal
Chain of Retinoic acid receptor alpha (Homo sapiens) (P10276 whole entry, looked up): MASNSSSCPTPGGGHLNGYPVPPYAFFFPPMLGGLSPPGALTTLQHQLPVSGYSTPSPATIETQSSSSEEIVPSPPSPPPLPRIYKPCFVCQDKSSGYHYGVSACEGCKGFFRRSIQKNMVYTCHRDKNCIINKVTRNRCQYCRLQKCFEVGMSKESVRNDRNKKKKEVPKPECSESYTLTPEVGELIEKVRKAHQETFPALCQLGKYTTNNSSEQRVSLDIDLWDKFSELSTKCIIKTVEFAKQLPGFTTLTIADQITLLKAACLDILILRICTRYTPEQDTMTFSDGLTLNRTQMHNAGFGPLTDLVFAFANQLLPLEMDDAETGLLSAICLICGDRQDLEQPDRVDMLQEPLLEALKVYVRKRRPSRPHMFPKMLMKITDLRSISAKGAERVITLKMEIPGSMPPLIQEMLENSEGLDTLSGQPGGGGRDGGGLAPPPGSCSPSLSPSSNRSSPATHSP
In short: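 Transfected HepG2 reporter cells are exposed to chemicals for 24 h. Then RNA is extracted and the DR5 element reporter transcript is measured by RT-PCR and capillary electrophoresis, with bidirectional curve fitting relative to DMSO.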

[9] = target: Transcription factor E2F1 (Homo sapiens) (UniProt Q01094); test: ATG_E2F_CIS: Attagene CIS-FACTORIAL HepG2 Assay for human E2F Transcription Factor 1 (AID 2282935); conditions: HepG2 Attagene cis-reporter, E2F reporter RNA transcripts; actives raise or lower the signal
Chain of Transcription factor E2F1 (Homo sapiens) (Q01094 whole entry, looked up): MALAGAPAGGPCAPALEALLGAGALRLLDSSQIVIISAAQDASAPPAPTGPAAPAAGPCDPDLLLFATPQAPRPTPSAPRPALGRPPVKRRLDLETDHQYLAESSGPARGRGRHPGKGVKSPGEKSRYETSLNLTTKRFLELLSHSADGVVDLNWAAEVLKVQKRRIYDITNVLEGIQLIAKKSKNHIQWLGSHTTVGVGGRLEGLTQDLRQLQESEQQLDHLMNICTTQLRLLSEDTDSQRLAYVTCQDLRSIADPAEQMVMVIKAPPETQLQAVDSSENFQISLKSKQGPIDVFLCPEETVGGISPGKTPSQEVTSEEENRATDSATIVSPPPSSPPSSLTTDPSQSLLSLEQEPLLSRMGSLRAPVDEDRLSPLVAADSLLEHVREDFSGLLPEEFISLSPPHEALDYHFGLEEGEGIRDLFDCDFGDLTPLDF
In short: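 Multiplexed cis-reporter assay: HepG2, transient transfection, 24 h dosing, mRNA quantitation by labeled RT-PCR and CE.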

[10] = ATG_E_Box_CIS: Attagene CIS-FACTORIAL HepG2 Assay for human Enhancer Box (E-box) (AID 2282936); conditions: HepG2 E-box cis-reporter transcription, actives raise or lower the signal
In short: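 Multiplexed CIS reporter system in transiently transfected HepG2 cells measures native transcription factor activity. Reporter RNA after 24 h exposure is profiled by RT-PCR-capillary electrophoresis.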

[11] = ATG_EGR_CIS: Attagene CIS-FACTORIAL HepG2 Assay for human Early Growth Response 1 (EGR1) (AID 2282938); conditions: HepG2 Attagene CIS-FACTORIAL EGR reporter mRNA; actives raise or lower the signal
In short: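 Transient transfection of human HepG2 with multiple cis-regulated reporter units, chemical exposure 24 h, total RNA isolated. Reverse transcription, PCR, fluorescent labelling and capillary electrophoresis quantify reporter transcripts; activity fitted bidirectionally against DMSO.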

[12] = ATG_M_19_CIS: Attagene CIS-FACTORIAL HepG2 Assay for M19 Transcription Factor (Internal Marker) (AID 2282939); conditions: HepG2 Attagene CIS-FACTORIAL M19 internal marker reporter; actives raise or lower the signal
In short: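 Background-control endpoint from a multiplexed HepG2 reporter panel. Cells carrying cis-regulated reporter constructs are treated 24 h, then reporter transcripts are amplified, fluorescently labelled and sized by capillary electrophoresis. DMSO defines baseline.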

[13] = ATG_ERE_CIS: Attagene CIS-FACTORIAL HepG2 Assay for Estrogen Response Element (ERE) (AID 2282940); conditions: HepG2 ERE cis-reporter, Attagene RNA transcript; actives raise or lower the signal
In short: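 Cells used were human hepatoma HepG2, transfected with multiple reporter transcription units under cis-regulatory promoters. Reporter mRNA, read 24 h post-dosing via fluorescent RT-PCR products on capillary electrophoresis, was fitted bidirectionally relative to DMSO.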

[14] = ATG_Ets_CIS: Attagene CIS-FACTORIAL HepG2 Assay for human Erythroblast Transformation Specific (ETS) (AID 2282941); conditions: HepG2 ETS cis-reporter transcription, actives raise or lower the signal
In short: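 HepG2 cells transiently transfected with cis-promoter reporter transcription units were dosed for 24 h; reporter mRNA was measured by RT-PCR, 6-FAM primer extension, HpaI digestion and capillary electrophoresis, with bidirectional fitting against DMSO baseline.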

[15] = target: Hepatocyte nuclear factor 3-beta (Homo sapiens) (UniProt Q9Y261); test: ATG_FoxA2_CIS: Attagene CIS-FACTORIAL HepG2 Assay for human Forkhead box A2 (FOXA2) (AID 2282942); conditions: HepG2 cis-reporter transcription factor activity, 24 h; actives raise or lower the signal
Chain of Hepatocyte nuclear factor 3-beta (Homo sapiens) (Q9Y261 whole entry, looked up): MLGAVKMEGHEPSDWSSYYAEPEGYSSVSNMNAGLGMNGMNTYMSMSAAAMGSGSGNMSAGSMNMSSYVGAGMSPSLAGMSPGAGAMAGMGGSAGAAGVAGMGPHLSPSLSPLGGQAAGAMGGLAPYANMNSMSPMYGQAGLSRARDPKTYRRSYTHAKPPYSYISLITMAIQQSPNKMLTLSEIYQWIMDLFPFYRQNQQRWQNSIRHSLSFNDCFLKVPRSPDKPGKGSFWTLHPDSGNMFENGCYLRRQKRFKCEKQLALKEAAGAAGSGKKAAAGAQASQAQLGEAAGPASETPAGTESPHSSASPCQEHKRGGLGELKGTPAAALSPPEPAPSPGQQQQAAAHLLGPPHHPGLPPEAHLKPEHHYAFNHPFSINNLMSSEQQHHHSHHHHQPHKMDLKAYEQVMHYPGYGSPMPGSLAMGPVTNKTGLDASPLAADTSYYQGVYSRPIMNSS
In short: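 Transient MRTU transfection of HepG2 liver cells; 24 h treatment; total RNA → oligo(dT) RT → PCR → FAM primer extension → HpaI cut → CE. Bidirectional fit vs DMSO.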

[16] = ATG_FoxO_CIS: Attagene CIS-FACTORIAL HepG2 Assay for human Forkhead box O (FoxO) (AID 2282943); conditions: HepG2 Attagene cis-reporter, FoxO element, mRNA; actives raise or lower the signal
In short: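 24 h chemical exposure, HepG2 with transient cis-MRTU transfection. RNA extraction, oligo(dT) RT, reporter-specific PCR, primer-extension labelling, HpaI digestion, CE fragment analysis; bidirectional fit, DMSO baseline.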

[17] = ATG_GATA_CIS: Attagene CIS-FACTORIAL HepG2 Assay for human GATA Binding Protein (AID 2282944); conditions: HepG2 GATA cis-element reporter, Attagene multiplex mRNA; actives raise or lower the signal
In short: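 Endogenous transcription factor activity was captured through cis-promoter-driven reporters in transfected HepG2 cells. After 24 h exposure, reporter transcripts were quantified by RT-PCR with fluorescent capillary electrophoresis, and responses fitted both directions against DMSO.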

[18] = ATG_M_61_CIS: Attagene CIS-FACTORIAL HepG2 Assay for M61 Transcription Factor (Internal Marker) (AID 2282937); conditions: HepG2 Attagene CIS-FACTORIAL M61 internal marker reporter; actives raise or lower the signal
In short: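 Human liver HepG2, transient MRTU transfection (cis promoter elements), 24 h compound. Total RNA → oligo(dT) RT → PCR → FAM label → HpaI → CE. Internal background marker; bidirectional fitting, DMSO = baseline.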

[19] = target: Aryl hydrocarbon receptor (Homo sapiens) (UniProt P35869); test: ATG_Ahr_CIS: Attagene CIS-FACTORIAL HepG2 Assay for human Aryl Hydrocarbon Receptor (Ahr) (AID 2282930); conditions: HepG2 AhR cis-factorial reporter transcription; actives raise or lower the signal
Chain of Aryl hydrocarbon receptor (Homo sapiens) (P35869 whole entry, looked up): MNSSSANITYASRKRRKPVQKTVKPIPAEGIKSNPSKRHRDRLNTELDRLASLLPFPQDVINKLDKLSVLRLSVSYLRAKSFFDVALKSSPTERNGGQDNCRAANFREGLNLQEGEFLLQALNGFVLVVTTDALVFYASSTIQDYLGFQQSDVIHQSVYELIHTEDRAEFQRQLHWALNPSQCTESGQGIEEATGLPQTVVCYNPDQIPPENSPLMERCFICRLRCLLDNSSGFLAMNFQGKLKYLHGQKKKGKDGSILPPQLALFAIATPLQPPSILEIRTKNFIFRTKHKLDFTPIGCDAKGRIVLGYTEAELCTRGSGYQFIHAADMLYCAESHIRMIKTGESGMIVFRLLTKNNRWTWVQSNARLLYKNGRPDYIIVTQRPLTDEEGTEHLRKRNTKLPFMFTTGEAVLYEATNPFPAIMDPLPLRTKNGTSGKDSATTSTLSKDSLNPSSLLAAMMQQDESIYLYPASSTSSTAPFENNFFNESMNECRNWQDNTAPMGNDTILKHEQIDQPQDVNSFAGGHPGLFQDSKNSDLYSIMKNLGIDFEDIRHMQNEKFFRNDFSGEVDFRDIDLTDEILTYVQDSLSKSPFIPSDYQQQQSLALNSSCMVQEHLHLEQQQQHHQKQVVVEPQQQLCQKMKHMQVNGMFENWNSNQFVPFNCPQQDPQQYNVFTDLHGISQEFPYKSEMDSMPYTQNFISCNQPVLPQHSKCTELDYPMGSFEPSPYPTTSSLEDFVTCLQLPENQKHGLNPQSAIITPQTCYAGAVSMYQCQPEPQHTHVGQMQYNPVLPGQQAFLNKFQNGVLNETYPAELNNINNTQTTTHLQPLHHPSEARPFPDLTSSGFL
In short: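 Following 24 h of chemical dosing, transfected HepG2 liver cells with cis-driven reporter units were lysed for RNA; reporter mRNA was quantified via RT-PCR and capillary electrophoresis, and responses fitted bidirectionally from DMSO.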

Measured: AC50

CC(O)CN (stereo not given)
inactive: [1] | [2] | [3] | [4] | [5] | [6] | [7] | [8] | [9] | [10] | [11] | [12] | [13] | [14] | [15] | [16] | [17]

Cc1cc(N)n(-c2ccccc2)n1
inactive: [1] | [2] | [3] | [4] | [5] | [7] | [8] | [9] | [10] | [18] | [11] | [12] | [13] | [14] | [15] | [16] | [17]

CC(C)(O)CCc1ccccc1
inactive: [1] | [2] | [3] | [4] | [5] | [6] | [8] | [9] | [10] | [18] | [11] | [12] | [13] | [14] | [15] | [16]

CCOC(=O)CC1(C)OCC(C)O1 (stereo not given)
inactive: [1] | [2] | [3] | [19] | [5] | [6] | [7] | [8] | [9] | [10] | [11] | [12] | [14] | [15] | [16]

CCC(=O)OCC=Cc1ccccc1
inactive: [1] | [2] | [3] | [4] | [5] | [6] | [7] | [9] | [10] | [11] | [12] | [13] | [14] | [15] | [16] | [17]

CCCCCCCCOC(=O)c1ccc(O)cc1
active: [13] 5.12 µM
inactive: [1] | [2] | [3] | [4] | [6] | [7] | [8] | [9] | [10] | [18] | [11] | [12] | [14] | [15] | [16] | [17]

CCCCCCCCOS(=O)(=O)O
active: [13] 135 µM
inactive: [1] | [2] | [3] | [19] | [5] | [6] | [7] | [9] | [10] | [18] | [11] | [12] | [14] | [15] | [16] | [17]

CC/C=C\CCOC(=O)C(C)C
inactive: [1] | [2] | [3] | [4] | [5] | [6] | [7] | [8] | [9] | [10] | [18] | [11] | [12] | [13] | [14] | [15] | [16] | [17]

CC(C)=CC(=O)O
active: [13] 7.06 µM
inactive: [1] | [2] | [3] | [4] | [5] | [6] | [7] | [9] | [10] | [18] | [11] | [12] | [14] | [15] | [16] | [17]

CCO[Si](CCC#N)(OCC)OCC
inactive: [1] | [2] | [3] | [4] | [5] | [9] | [18] | [11] | [12] | [13] | [15] | [16] | [17]

CC1(C)CC(N)CC(C)(CN)C1 (stereo not given)
inactive: [1] | [2] | [3] | [4] | [5] | [6] | [7] | [8] | [9] | [10] | [18] | [11] | [12] | [13] | [14] | [15] | [16] | [17]

CCOC(=O)C(=O)OCC
inactive: [1] | [2] | [3] | [4] | [5] | [6] | [7] | [8] | [9] | [18] | [11] | [12] | [13] | [14] | [15] | [16] | [17]

O=C(C=Cc1ccccc1)OCCCc1ccccc1
active: [13] 29.7 µM
inactive: [1] | [2] | [3] | [4] | [5] | [6] | [7] | [8] | [9] | [10] | [18] | [11] | [12] | [14] | [15] | [16] | [17]

CCn1cc(C(=O)O)c(=O)c2ccc(C)nc21
inactive: [1] | [2] | [3] | [4] | [5] | [6] | [7] | [8] | [9] | [10] | [18] | [11] | [12] | [13] | [14] | [15] | [16] | [17]

CCC(=O)OC(C)(C)C1CC=C(C)CC1 (stereo not given)
inactive: [1] | [2] | [3] | [4] | [6] | [8] | [9] | [10] | [18] | [11] | [12] | [15] | [16] | [17]

CCO[Si](CC)(OCC)OCC
inactive: [1] | [2] | [3] | [19] | [5] | [6] | [7] | [8] | [9] | [10] | [18] | [11] | [12] | [14] | [15] | [16] | [17]
